# Experimental data reported in PubChem BioAssay (Tox21).
# Where “and” joins values, the source holds several entries; their conditions need not be identical. Identical values can stand only once. Inconclusive results are not listed. Values without a mark were called inactive. Calls of active or inactive are those of the source. The call rests on the fitted dose curve; in most records, active means well fitted inhibition curve with a large enough effect in the repeat runs; inconclusive means weak or mixed curves; inactive means no such curve, though single readings can be large or run the other way.
# Target: Cytochrome P450 2C9 (Homo sapiens) (UniProt P11712)
# Sequence (P11712 whole entry, looked up): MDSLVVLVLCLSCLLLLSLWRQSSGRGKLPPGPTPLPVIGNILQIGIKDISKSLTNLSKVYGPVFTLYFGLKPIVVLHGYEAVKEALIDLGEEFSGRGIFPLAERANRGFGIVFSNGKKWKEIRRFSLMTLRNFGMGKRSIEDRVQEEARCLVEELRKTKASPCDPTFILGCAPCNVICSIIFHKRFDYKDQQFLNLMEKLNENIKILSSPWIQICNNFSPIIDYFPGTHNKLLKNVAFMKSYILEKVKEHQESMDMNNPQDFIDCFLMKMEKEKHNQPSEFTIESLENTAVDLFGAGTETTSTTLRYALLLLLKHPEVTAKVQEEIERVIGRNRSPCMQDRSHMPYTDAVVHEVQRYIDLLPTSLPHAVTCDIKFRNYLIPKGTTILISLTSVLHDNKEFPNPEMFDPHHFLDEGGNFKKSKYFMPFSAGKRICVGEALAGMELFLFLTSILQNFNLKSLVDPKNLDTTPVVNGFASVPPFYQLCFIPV
# Assay: Cytochrome P450 Family 2 Subfamily C Member 9 (CYP2C9) small molecule antagonists: luciferase reporter qHTS assay (AID 1671198)
# Details: P450-Glo CYP2C9 enzyme assay, luciferin luminescence; series mostly up to 53 µM; activity change, negative = inhibition: at the top concentration
# Procedure, shortened: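 CYP2C9 activity was measured with a P450-Glo proluciferin substrate. Enzyme–substrate mix was held with compound for 10 min at room temperature, then NADPH regeneration solution was added for 1 h at 37C. Luciferin product was read as luminescence.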
# Further: nearly all actives have a fitted effect of over 50% in size.
# On the % scale 0 is the no-effect control and ±100 the full control effect; potency means the concentration at half of the fitted maximal effect.
Compound,Potency,"activity change, negative = inhibition"
C[C@@H]1C[C@H]2[C@@H]3CCC4=CC(=O)C=C[C@]4(C)[C@@]3(Cl)[C@@H](O)C[C@]2(C)[C@@]1(OC(=O)c1ccco1)C(=O)CCl,8.71 µM (active),–
OCc1c[nH]c2ccccc12,7.52 µM (active),–
CC[C@H](c1ccc(O)cc1)[C@@H](CC)c1ccc(O)cc1,39.9 µM (active) and 30.9 µM (active),–
CCN(C(=O)N(CC)c1ccccc1)c1ccccc1,7.1 µM (active),–
CCCC(=O)OC[C@@H](OC(=O)CCC)[C@@H](OC(=O)CCC)[C@H](Cn1c2nc(=O)[nH]c(=O)c-2nc2cc(C)c(C)cc21)OC(=O)CCC,13.8 µM (active),–
CCCCCCCCOC(=O)c1ccc(O)cc1,31.6 µM (active) and 35.6 µM (active),–
Cc1cccc(N(C)C(=S)Oc2ccc3c(c2)C2CCC3C2)c1 (centres undefined),15.5 µM (active),–
CCCCCCCCOc1ccccc1C(=O)Nc1ccc(C(=O)OCC[N+](C)(CC)CC)cc1,4.36 µM (active),–
CCCCC(CC)CN=C(N)NC(N)=NCCCCCCN=C(N)NC(N)=NCC(CC)CCCC (centres undefined),17.4 µM (active),–
COCCCC/C(=N\OCCN)c1ccc(C(F)(F)F)cc1,3.89 µM (active),–
CCCCN1CCCC[C@H]1C(=O)Nc1c(C)cccc1C,–,1.53%
ON=C1CCCC1,41.3 µM (active),–
Nc1nc2ccccc2n1Cc1ccc(F)cc1,–,-14.3%
Clc1ccc(C(Cn2ccnc2)OCc2ccc(Sc3ccccc3)cc2)c(Cl)c1 (centres undefined),2.75 µM (active),–
O=C(NO)C1(NS(=O)(=O)c2ccc(Oc3ccc(F)cc3)cc2)CCOCC1,56.4 µM (active),–
Nc1c(Cl)cc(Cl)cc1Cl,–,-12.5% [at 115 µM]
O=C1Cc2cc(CCN3CCN(c4nsc5ccccc45)CC3)c(Cl)cc2N1,27.5 µM (active),–

Compound,Potency,"activity change, negative = inhibition"
Oc1ccc2c(c1)-c1ccccc1C2,39.9 µM (active),–
Oc1ccc(Cl)cc1Sc1cc(Cl)ccc1O,10 µM (active) and 7.76 µM (active),–
O=C(Nc1cccc([N+](=O)[O-])c1)c1cc2ccccc2cc1O,17.8 µM (active),–
Fc1ccc([C@@H]2CCNC[C@H]2COc2ccc3c(c2)OCO3)cc1,–,-19.3%
Cc1ccc(-n2nc(C(C)(C)C)cc2NC(=O)Nc2ccc(OCCN3CCOCC3)c3ccccc23)cc1,6.92 µM (active),–
CN(C/C=C/C#CC(C)(C)C)Cc1cccc2ccccc12,15.5 µM (active),–
CCCCCCC[N+](CC)(CC)CCCCc1ccc(Cl)cc1,–,14.8%
CC(C)n1nc(-c2cc3cc(O)ccc3[nH]2)c2c(N)ncnc21,2.45 µM (active),–
N/C(=N\N=C\c1ccc(Cl)cc1)N/N=C/c1ccc(Cl)cc1,13.8 µM (active),–
CC(C)(C)C(=O)OCOC(=O)[C@@H]1N2C(=O)[C@@H](NC(=O)[C@H](N)c3ccccc3)[C@H]2SC1(C)C,24.5 µM (active),–
CCC(CN)=C(c1ccccc1)c1ccccc1,15.5 µM (active),–
Cc1cc(O)c(Cl)c(C)c1Cl,–,135% [at 115 µM]
Oc1cccc(-c2c3nc(c(-c4cccc(O)c4)c4ccc([nH]4)c(-c4cccc(O)c4)c4nc(c(-c5cccc(O)c5)c5ccc2[nH]5)CC4)C=C3)c1,13.8 µM (active),–
Nc1cc(C(F)(F)F)ccc1S,2.19 µM (active),–
Cn1cc(C(=O)[C@@H]2CCc3nc[nH]c3C2)c2ccccc21,–,36.6%
CC1=C(C(=O)OC(C)C)C(c2cccc([N+](=O)[O-])c2)C(C(=O)OC2CN(C(c3ccccc3)c3ccccc3)C2)=C(N)N1 (centres undefined),1.38 µM (active),–
Cc1[nH]cnc1C[C@H]1CCc2c(C)c3ccccc3n2C1=O,0.49 µM (active),–

# Target: Cytochrome P450 1A2 (Homo sapiens) (UniProt P05177)
# Sequence (P05177 whole entry, looked up): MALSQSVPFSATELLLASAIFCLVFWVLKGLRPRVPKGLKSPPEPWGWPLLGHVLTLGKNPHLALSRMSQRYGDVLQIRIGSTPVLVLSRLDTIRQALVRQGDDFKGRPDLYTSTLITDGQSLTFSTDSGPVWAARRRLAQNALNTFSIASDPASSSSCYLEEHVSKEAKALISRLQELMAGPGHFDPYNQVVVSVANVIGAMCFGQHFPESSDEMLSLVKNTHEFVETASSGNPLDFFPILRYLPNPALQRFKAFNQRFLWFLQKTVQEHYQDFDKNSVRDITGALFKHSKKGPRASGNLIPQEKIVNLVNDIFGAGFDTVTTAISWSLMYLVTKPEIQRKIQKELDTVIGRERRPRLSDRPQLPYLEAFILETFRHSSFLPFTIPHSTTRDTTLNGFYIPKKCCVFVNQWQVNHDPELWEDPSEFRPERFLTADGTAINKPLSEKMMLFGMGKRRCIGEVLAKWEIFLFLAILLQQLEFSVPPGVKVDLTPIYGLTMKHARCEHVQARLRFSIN
# Assay: Cytochrome P450 Family 1 Subfamily A Member 2 (CYP1A2) small molecule antagonists: luciferase reporter qHTS assay (AID 1671199)
# Details: P450-Glo CYP1A2 enzyme, luciferin luminescence, 1 h; series mostly up to 53 µM; activity change, negative = inhibition: at the top concentration
# Procedure, shortened: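 Room-temperature CYP1A2 reaction with proluciferin substrate: compounds added from DMSO, 10 min preincubation, NADPH regeneration for 1 h. Luciferin detection reagent then added; luminescence recorded as RLU.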
Compound,"activity change, negative = inhibition",Potency
C[C@@H]1C[C@H]2[C@@H]3CCC4=CC(=O)C=C[C@]4(C)[C@@]3(Cl)[C@@H](O)C[C@]2(C)[C@@]1(OC(=O)c1ccco1)C(=O)CCl,-26.5%,–
OCc1c[nH]c2ccccc12,–,29.1 µM (active)
CC[C@H](c1ccc(O)cc1)[C@@H](CC)c1ccc(O)cc1,-14.6%,–
CCN(C(=O)N(CC)c1ccccc1)c1ccccc1,-11% [at 115 µM],–
CCCC(=O)OC[C@@H](OC(=O)CCC)[C@@H](OC(=O)CCC)[C@H](Cn1c2nc(=O)[nH]c(=O)c-2nc2cc(C)c(C)cc21)OC(=O)CCC,-17.8%,–
CCCCCCCCOC(=O)c1ccc(O)cc1,–,19.9 µM (active) and 12.6 µM (active)
Cc1cccc(N(C)C(=S)Oc2ccc3c(c2)C2CCC3C2)c1 (centres undefined),–,9.11 µM (active)
CCCCCCCCOc1ccccc1C(=O)Nc1ccc(C(=O)OCC[N+](C)(CC)CC)cc1,-10.8%,–
CCCCC(CC)CN=C(N)NC(N)=NCCCCCCN=C(N)NC(N)=NCC(CC)CCCC (centres undefined),–,32.3 µM (active)
COCCCC/C(=N\OCCN)c1ccc(C(F)(F)F)cc1,–,0.204 µM (active)
CCCCN1CCCC[C@H]1C(=O)Nc1c(C)cccc1C,–,17.4 µM (active)
ON=C1CCCC1,–,36.8 µM (active)
Nc1nc2ccccc2n1Cc1ccc(F)cc1,–,24.5 µM (active)
Clc1ccc(C(Cn2ccnc2)OCc2ccc(Sc3ccccc3)cc2)c(Cl)c1 (centres undefined),–,15.5 µM (active)
O=C(NO)C1(NS(=O)(=O)c2ccc(Oc3ccc(F)cc3)cc2)CCOCC1,-0.0695% [at 115 µM],–
Nc1c(Cl)cc(Cl)cc1Cl,–,15.7 µM (active)
Oc1ccc2c(c1)-c1ccccc1C2,–,5.03 µM (active)
Oc1ccc(Cl)cc1Sc1cc(Cl)ccc1O,–,35.5 µM (active) and 27.5 µM (active)
O=C(Nc1cccc([N+](=O)[O-])c1)c1cc2ccccc2cc1O,–,3.56 µM (active)
Fc1ccc([C@@H]2CCNC[C@H]2COc2ccc3c(c2)OCO3)cc1,–,12.9 µM (active)
CN(C/C=C/C#CC(C)(C)C)Cc1cccc2ccccc12,–,17.4 µM (active)
CCCCCCC[N+](CC)(CC)CCCCc1ccc(Cl)cc1,-10.3%,–
CC(C)n1nc(-c2cc3cc(O)ccc3[nH]2)c2c(N)ncnc21,–,3.63 µM (active)
N/C(=N\N=C\c1ccc(Cl)cc1)N/N=C/c1ccc(Cl)cc1,–,3.63 µM (active)
CC(C)(C)C(=O)OCOC(=O)[C@@H]1N2C(=O)[C@@H](NC(=O)[C@H](N)c3ccccc3)[C@H]2SC1(C)C,4.48%,–
Cc1cc(O)c(Cl)c(C)c1Cl,–,17.8 µM (active)
Oc1cccc(-c2c3nc(c(-c4cccc(O)c4)c4ccc([nH]4)c(-c4cccc(O)c4)c4nc(c(-c5cccc(O)c5)c5ccc2[nH]5)CC4)C=C3)c1,6.17%,–
Nc1cc(C(F)(F)F)ccc1S,–,12.3 µM (active)
Cn1cc(C(=O)[C@@H]2CCc3nc[nH]c3C2)c2ccccc21,–,17.4 µM (active)
Cc1[nH]cnc1C[C@H]1CCc2c(C)c3ccccc3n2C1=O,–,1.74 µM (active)
